In the library only some 18% were active in any assay of this set; here they are far more common.
LDHA block: inhibitors of human lactate dehydrogenase A | purified LDHA, NADH/diaphorase-resazurin fluorescence; hits give low values | activity change, % (values are at about 110 or 230 µM) | actives 0.15% (n = 480,000) | AID 1347041; in the data active = activity change below about -30%; inconclusive = mostly about -25% to -30%
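Enzyme activity of human lactate dehydrogenase 5 (2 nM; 0.06 mM NADH, 0.2 mM pyruvate, 5 min, RT) is measured via a resazurin/diaphorase fluorescence readout of residual NADH.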
Gal4-VP16 FLuc: counter-screen for ROR gamma inhibitors: Gal4-VP16 reporter | Drosophila S2 Gal4-VP16 UAS-luciferase, luminescence, 20 h | Potency, µM (highest dose often 53.6 µM), usual class: inhibitors | actives 3.5% (n = 310,000) | AID 2546;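 also: Gal4-VP16 expression switched on by copper sulfate through the metallothionein promoter; nearly all actives have a fitted effect of over 50% in size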
TDP1 cell CPT: growth inhibition of DT40 Tdp1-/-;hTDP1 cells with camptothecin (screen for TDP1 inhibitors); AID 686979; actives 12% (n = 420,000); Potency, µM (top dose mostly 46.2 µM), usual class: inhibitors; chicken DT40 Tdp1-/-;hTDP1 cells + 20 nM CPT, ATP luminescence, 48 h; also: nearly all actives have a fitted effect of over 55% in size
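Cell growth measured by CellTiter-Glo luminescence after a minimum 48 h, 37 C compound exposure with 20 nM CPT in Tdp1-knockout DT40 cells stably expressing hTDP1, seeded 400/well; qHTS titration format.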
IL-1B inflam inh: blocks inflammasome-driven IL-1 beta release | THP-1 LPS/ATP IL-1B secretion, AlphaLISA, 16 h; hits give low values | activity change, % at 57.5 µM | actives 4.7% (n = 360,000) | AID 743279; in the data active = activity change below about -50%; inconclusive = mostly about -30% to -49%
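THP-1 cells pretreated 1 hr with compounds (up to 57.5 uM final), then stimulated with LPS (250 ng/mL final) plus ATP (1.25 mM final); secreted IL-1B measured by AlphaLISA after 16 hr, decreased signal indicating inhibition.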
RORgamma inh: ROR gamma (mouse) transcription inhibition; P51450; Drosophila S2 Gal4-RORgamma UAS-luciferase reporter, 20 h; Potency, µM (top dose mostly 53.6 µM), actives largely listed as inhibitors; actives 5.4% (n = 310,000); also: nearly all actives have a fitted effect of over 60% in size
Target sequence (P51450 whole entry, looked up, the tested form may be a part): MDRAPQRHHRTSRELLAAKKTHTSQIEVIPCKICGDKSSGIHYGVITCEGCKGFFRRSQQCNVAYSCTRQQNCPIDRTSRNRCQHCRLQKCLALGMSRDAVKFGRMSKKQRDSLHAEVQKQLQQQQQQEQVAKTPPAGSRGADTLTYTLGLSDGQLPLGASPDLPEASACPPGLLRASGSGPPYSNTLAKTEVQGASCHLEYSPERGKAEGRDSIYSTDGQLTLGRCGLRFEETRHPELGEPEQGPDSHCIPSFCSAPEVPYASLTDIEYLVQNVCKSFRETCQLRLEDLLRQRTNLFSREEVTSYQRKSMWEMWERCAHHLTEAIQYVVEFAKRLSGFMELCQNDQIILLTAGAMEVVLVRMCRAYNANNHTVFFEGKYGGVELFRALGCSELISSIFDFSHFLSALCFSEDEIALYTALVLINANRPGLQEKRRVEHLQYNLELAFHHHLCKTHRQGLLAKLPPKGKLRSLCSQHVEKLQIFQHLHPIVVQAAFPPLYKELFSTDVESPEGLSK
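A Gal4/UAS one-hybrid system in insect cells: metallothionein-promoter Gal4–ROR gamma fusion plus Photinus luciferase reporter. Copper sulfate 700 uM final, 20 hr ambient incubation, luminescent detection after 10 min with reagent.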
DT40 TDP1 no CPT: qHTS for Inhibitors of human tyrosyl-DNA phosphodiesterase 1 (TDP1): qHTS in cells in absence of CPT; DT40 Tdp1-/- hTDP1 cells, no CPT, ATP luminescence, 48 h; Potency, µM (titrated, usually from 46.2 µM), actives largely listed as inhibitors; actives 15% (n = 420,000); also: nearly all actives have a fitted effect of over 55% in size
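Camptothecin absent (DMSO only). Human TDP1-complemented DT40 knockout cells, 400 cells/well, 37 °C for minimum 48 hr; ATP measured via CellTiter-Glo, 30 min dark incubation, luminescence.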
A number is an active result; i = inactive; ? = inconclusive; nt = no result given; ! = repeats disagree; [ ] = dose if it differs, or a comment. Unless noted, calls follow the shape of the dose curve; as a rule, active = well fitted curve in the direction sought with a large enough effect; inconclusive = small, poorly fitted or top-dose-only effect, or another doubt; inactive = no such curve, though single readings can be large; an effect the other way counts as inactive or inconclusive.

SMILES	LDHA block	Gal4-VP16 FLuc	TDP1 cell CPT	IL-1B inflam inh	RORgamma inh	DT40 TDP1 no CPT
CCCCOc1ccc(C2=CSC3=NCCN23)cc1[N+](=O)[O-]	i	i	?	i	i	29µM
CN(C)c1nc(OCC#N)nc(N2CCOCC2)n1	i	nt	nt	nt	nt	nt
Cc1ccc(NC(=S)NC2CC3CCCC(C2)N3Cc2cccs2)cc1 (stereo unspecified)	i	?	?	-74	4.5µM	18µM
O=C(COc1ccc2c(c1)C(=O)CC1(CCCCC1)O2)NCc1ccccn1	i	i	?	i	i	?
O=C(CC1(O)C(=O)N(Cc2ccccc2Cl)c2ccccc21)c1ccco1 (stereo unspecified)	i	i	3.26µM	i	i	3.66µM
COc1ccc(C(CC(=O)Nc2cc(OC)c(OC)c(OC)c2)N2Cc3ccccc3C2=O)cc1 (stereo unspecified)	i	nt	23.1µM	nt	nt	23.1µM
COc1cc(OC)c(NC(=O)Cn2c(C(=O)c3cccc(F)c3)nc3ccccc32)cc1Cl	i	nt	nt	nt	nt	nt
CCCOc1ccc(F)cc1-c1cc(C(=O)Nc2ccc(OC)c(OC)c2)[nH]n1	i	nt	21µM	-68	nt	?
Nn1c(Cc2ccc(Br)cc2)n[nH]c1=S	i	i	i	i	i	i
COc1ccc(C2CC(=O)c3c([nH]c(C(=O)OCCOc4ccccc4)c3C)C2)cc1OC (stereo unspecified)	i	nt	?	nt	nt	?
COc1ccc(OC)c(CN2CCN(Cc3ccc(OC)c(OC)c3OC)CC2)c1	i	nt	i	i	nt	?
Cc1c(C(=O)N2CCC(c3nc4ccccc4o3)CC2)oc2ccc(Cl)cc12	i	nt	nt	nt	nt	nt
CCN(Cc1ccccc1)C(=O)Cn1c(=O)n(-c2ccc(C)c(C)c2)c(=O)c2c(C)c(C)sc21	i	nt	21µM	nt	nt	?
COc1cccc2c(=O)c(C(=O)NCc3cccs3)c[nH]c12	i	i	i	i	?	6.5µM
Cc1cccc(C)c1NC(=O)COc1ncnc2ccccc12	i	nt	nt	nt	nt	nt
COc1ccc2c(c1)O/C(=C\c1cccc(OS(C)(=O)=O)c1)C2=O	i	nt	nt	nt	nt	nt
N#C/C(=C\c1c(F)cccc1Cl)c1nn(-c2ccccc2)c(-n2cccc2)c1C#N	i	i	?	nt	i	?
OC(COc1cccc2ccccc12)CN1CCN(c2ccccc2Cl)CC1 (stereo unspecified)	i	i	18µM	i	i	?
CCOC(=O)c1nc2sc3c(c2c(=O)n1C(C)C(=O)OCC)CCCC3 (stereo unspecified)	i	i	10µM	?	i	?
Cc1ccc(-c2nc(N)sc2-c2ccccc2)cc1C	i	10µM	?	?	7.94µM	?
COc1ccc(-c2nc3n(n2)C(c2ccc(OC)cc2)C(C(=O)Nc2cccnc2)=C(C)N3)cc1 (stereo unspecified)	i	nt	i	nt	nt	i
Clc1ccccc1C1=Nc2ccc(Br)cc2C(c2ccccc2Cl)=Nc2ccc(Br)cc21	i	nt	nt	nt	nt	nt
COC(=O)c1ccc(CSc2nc3c(cnn3-c3ccc(C)c(C)c3)c(=O)[nH]2)o1	i	i	?	i	?	26µM
Cc1ccc(Cn2ccc(NC(=O)C3=CC(c4ccc(C)cc4)=NS(=O)(=O)N3C)n2)cc1	i	nt	nt	nt	nt	nt
CCCCCn1nc(C(=O)Nc2ccccc2C(C)=O)c2ccccc2c1=O	i	nt	nt	nt	nt	nt
SMILES	LDHA block	Gal4-VP16 FLuc	TDP1 cell CPT	IL-1B inflam inh	RORgamma inh	DT40 TDP1 no CPT
Cc1ccc(CNC(=O)C2CCN(c3nc(C)cc(C)n3)CC2)cc1	i	nt	i	i	nt	i
CCOc1ccccc1NC(=O)C(NCCN(C)C)c1ccccc1 (stereo unspecified)	-41	i	i	i	i	i
COc1cc2[nH]c(C(=O)NCCCN(C)C)cc2c(OC)c1OC	i	nt	nt	nt	nt	nt
Cc1ccccc1-n1c(SCC(=O)Nc2ccccc2)nc2nc3c(cc2c1=O)CCCC3	i	i	?	i	i	16.4µM
N#C/C(=C\c1cccc2ccccc12)c1nn(-c2ccccc2)c(N)c1C#N	i	nt	?	i	nt	?
C#CCOc1ccc2ccccc2c1C=O	i	nt	nt	nt	nt	nt
COc1ccc(C(C[N+](=O)[O-])c2c(-c3ccccc3)cc3ccccn23)cc1 (stereo unspecified)	i	i	23µM	i	i	18µM
NC(CO)c1csc(NC(=O)Nc2ccccc2Cc2ccccc2)n1 (stereo unspecified)	i	nt	?	i	nt	?
CCOc1ccc(NC(=O)C2CCN(S(=O)(=O)c3c(C)noc3/C=C/c3ccco3)CC2)cc1	i	nt	i	nt	nt	?
O=C(N/N=C\c1ccc(Cl)s1)C1COc2ccccc2O1 (stereo unspecified)	i	0.89µM	?	i	0.63µM	9.2µM
C=CCNC(=S)NNC(=O)OCC	i	nt	nt	nt	nt	nt
CN(C)CCCN(C(=O)c1ccc2c(c1)CCCC2)c1nc2ccc(Cl)cc2s1	i	?	15µM	-123	?	15µM
COc1cccc(/C=C(/C#N)c2ccc(C(F)(F)F)cn2)c1	i	nt	nt	nt	nt	nt
COCCn1c(C(=O)NCc2ccccn2)nc2ccccc2c1=O	i	nt	nt	nt	nt	nt
COc1ccc(NC(=O)c2cc(=O)c3ccccc3o2)cc1	i	nt	nt	nt	nt	nt
COc1ccccc1N1CCN(CC(O)COc2ccc(C)cc2C)CC1 (stereo unspecified)	i	i	?	-65	i	?
CCN(C(=O)CCc1nc(-c2ccccc2F)no1)c1cc(OC)ccc1OC	i	i	23µM	i	i	?
CCOC(=O)c1cc2c(=O)n3ccccc3nc2n(Cc2ccco2)c1=NC(=O)c1cc(C)cc(C)c1	i	nt	1.3µM	nt	nt	1.2µM
CCCn1ccnc1SCC(=O)Nc1sc2c(c1C#N)CCCC2	i	nt	nt	nt	nt	nt
O=S(=O)(Oc1ccc2ccccc2c1)c1cccc2nsnc12	i	nt	nt	nt	nt	nt
CCOC(=O)C(C)Oc1cccc2c(=O)n(CC(=O)NCc3ccc4c(c3)OCO4)ccc12 (stereo unspecified)	i	i	2.59µM	i	i	2.31µM
CSc1nsc(SC)c1NC(=O)Nc1ccccn1	i	i	16.4µM	i	i	?
COc1cccc(C(=O)Nc2nc3ccccc3s2)c1	i	14.1µM	i	i	12.6µM	i
O=C(Nc1ccc(-c2nc3ccccc3o2)cc1)c1cccc([N+](=O)[O-])c1	i	nt	nt	nt	nt	nt
CCc1ccc(-c2n[nH]nc2C2=CC(=O)C[C@H](c3ccc(F)cc3)C2)cc1	i	nt	?	i	nt	2.91µM
O=C(CCl)Nc1ccc2c(c1)OCO2	i	i[10 µM]	13µM	-97	18µM	?
COC(=O)c1sccc1NC(=O)CC1(C(=O)O)CCCC1	i	nt	nt	nt	nt	nt
CCCCCCCC(=O)C(C)C(=O)N(C)[C@H](Cc1ccc(OC)cc1)C(=O)N(C)[C@H](C(N)=O)C(C)C (stereo partly specified)	i	nt	?	i	nt	23.1µM
Cc1cccc(NCCC(=O)c2ccc([N+](=O)[O-])cc2)c1C	i	i[10 µM]	4.6µM	i	i	?
COc1ccc(CN2CCC(Cc3ccccc3)CC2)c(C)c1C	i	i	?	-78	i	?
